# Bioassay records (PubChem)
# A selection: hits, their analogues and other compounds. The true share with any hit is near 2%.
# ADAM10 inh – human ADAM10 inhibitors, primary screen, biochemical, QFRET, HTS. Disintegrin and metalloproteinase domain-containing protein 10 (Homo sapiens), O14672. recombinant ADAM10, EDANS/DABCYL FRET peptide cleavage, 3 h. inhibition, % at 7 µM. actives 0.62% (n = 370,000). AID 720582, 2013;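 active = inhibition above a per-campaign cutoff equal to the mean of compounds falling between control-based bounds plus 3 SD, cut at about 20% in these data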
# ADAM17 inh – ADAM17 inhibitors, primary screen, biochemical, QFRET; Disintegrin and metalloproteinase domain-containing protein 17 (Homo sapiens), P78536; recombinant ADAM17, EDANS/DABCYL FRET peptide cleavage; inhibition, % at 6.95 µM; actives 0.83% (n = 370,000); AID 720648, 2013;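 active = inhibition above the mean of compounds lying between control limits plus 3 SD, set per campaign, cut at about 8.5% in these data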
# FAS-TE inh – FAS thioesterase domain inhibitors, primary screen, biochemical, fluorescence intensity, uHTS; Fatty acid synthase (Homo sapiens), P49327; recombinant FAS-TE, OMFH fluorogenic substrate, fluorescence endpoint; inhibition, % at 15 µM; actives 0.67% (n = 360,000);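 active = compounds whose normalised, plate-corrected inhibition of enzyme fluorescence in the single-dose primary screen is 50% or more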
# GC-B act – human GC-B receptor activators, primary screen, HEK293 GC-B cells, cGMP TR-FRET, EC30 CNP. Atrial natriuretic peptide receptor 2 (Homo sapiens), P20594. 0% at EC30 CNP, 100% saturating CNP. activation, % at 10 µM. actives 0.11% (n = 370,000). AID 1920062, 2024;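 active = activation at 10 µM reaching about 35% in either raw or pattern-adjusted values, limit read from the data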
# NPR1 activator – GC-A stimulated cGMP production enhancers – HEK293 GC-A cells, cGMP TR-FRET, EC30 ANP, primary screen | 0% at EC30 ANP, 100% saturating ANP | actives 0.14% (n = 370,000) | Atrial natriuretic peptide receptor 1 (Homo sapiens), P16066 | activation, % at 10 µM; in the data active = activation above about 40%
# FAS-TE inh conf – FAS thioesterase domain inhibitors, confirmation, biochemical, fluorescence intensity, single concentration. actives 45% (n = 2,300). inhibition, % at 15 µM. shares compounds with FAS-TE inh. AID 624325, 2012. recombinant FAS-TE, OMFH fluorogenic substrate;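 active = compounds inhibiting the enzyme by at least 50% at 15 µM in any one of the replicates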
# A number is an active result; . = inactive; / = not tested or not shown.
SMILES,ADAM10 inh,ADAM17 inh,FAS-TE inh,GC-B act,NPR1 activator,FAS-TE inh conf
O=[N+]([O-])c1ccc(CSc2ccc(S(=O)(=O)N3CCOCC3)cn2)cc1,.,.,53.1,.,.,55.1
O=C(CC1C[C@H](C(=O)N2CCCCC2)[C@@]2(CCc3ccccc3)c3[nH]c4ccccc4c3CCN2C1=O)NCc1ccco1 (some centres undefined),.,.,.,.,.,/
CC[C@@H](C)[C@H](NC(=O)OC(C)(C)C)c1nnc(S(=O)(=O)Cc2cc(C)ccc2C)o1,.,.,73,.,.,79
COc1ccc(-c2cc(C(=O)Nc3nc4ccccc4s3)c3ccccc3n2)cc1OC,.,.,82,.,.,.
CC(=O)c1ccc(-n2c(-c3cc(-c4ccsc4)n[nH]3)n[nH]c2=S)cc1,.,.,.,.,.,/
Cc1cccc(N2CCN(S(=O)(=O)c3ccc4c(c3)CC(C)N4C(=O)C3CC3)CC2)c1C (centres undefined),.,.,65,.,.,.
O=S1(=O)c2c(NCc3ccco3)cccc2Oc2ccccc2CN1Cc1cn(Cc2ccc(Cl)cc2)nn1,.,.,/,.,.,/
COc1ccc(N2C(=O)C3C4c5ccccc5C(C=Nc5ccc(C)cc5C)(c5ccccc54)C3C2=O)cc1 (centres undefined),.,.,56,.,.,.
C[C@H](O)[C@@H]1CN2CCc3c([nH]c4c(-c5ccc6c(c5)OCO6)cccc34)[C@@H]2C[C@@H]1N(C)C(=O)NC1CCCCC1,.,.,/,.,.,/
O=C(COC(=O)c1cc([N+](=O)[O-])ccc1N1CCOCC1)Nc1ncc(Cl)cc1Cl,.,.,54,.,.,71
O=C(CC1C[C@H](C(=O)N2CCOCC2)[C@@]2(CCC3CCCC3)c3[nH]c4ccccc4c3CCN2C1=O)NCc1ccco1 (some centres undefined),.,.,84,.,.,92
C[C@]12C(=O)N(c3ccc(F)cc3)C(=O)N1[C@H]1c3ccccc3OC[C@@H]1[C@H]2c1ccccc1,.,.,89,.,.,.
C#CCNC(=O)C[C@H]1C[C@@]2(C(=O)OC)C(=C[C@H](COCc3ccccc3)O[C@@H]2C)N(CCc2ccc(OC)c(OC)c2)C1=O,.,.,/,.,.,/
COc1cc2c(cc1NC(=O)C(C)N1CCN(S(=O)(=O)c3ccccc3[N+](=O)[O-])CC1)oc1ccccc12 (centres undefined),.,.,53.7,.,.,.
COC(=O)C1=C(C)N(Cc2ccccc2C(F)(F)F)C(=NCc2cc(OC)c(OC)c(OC)c2)NC1c1cccc(C(F)(F)F)c1 (centres undefined),.,.,/,.,.,/
CCN1C(=O)[C@H]2[C@@H](c3ccc(-c4cccc(Cl)c4)cc3)N[C@@](Cc3ccccc3)(C(=O)OC)[C@H]2C1=O,.,.,.,.,.,/
O=C(CN1C(=O)c2ccc([N+](=O)[O-])cc2C1=O)NCCC1=CCCCC1,.,.,54,.,.,54
O=C(CC12CC3CC(CC(C3)C1)C2)NCC(=O)OCc1cc(=O)oc2ccc3ccccc3c12,.,.,55,.,.,.
Cc1ccc(NC(=O)C2=CC(c3ccc(C)cc3)=NS(=O)(=O)N2C)cc1,.,.,.,.,.,/
O=C(NCC1CCN(C(=O)C(=O)c2cccs2)CC1)c1ccc2c(c1)CCO2,.,.,/,.,.,/
COCCCNC(=O)c1ccc(Cn2c(=O)c3ccccc3n(Cc3ccc([N+](=O)[O-])cc3)c2=O)cc1,.,.,/,.,.,/
COc1ccc(Cl)cc1NC(=O)C/C(C)=N/NC(=O)COc1ccc(C)cc1,.,.,.,.,.,/
O=C(NNC(=S)Nc1ccc(Cl)cc1Cl)c1cccnc1,.,.,.,.,.,/
CC12C(=O)N(c3ccc(OC(=O)c4ccco4)cc3)C(=O)C1C1c3ccccc3C2c2ccccc21 (centres undefined),.,.,60,.,.,.
N#Cc1ccc(OC[C@@H](O)CN2CCC(C(O)(c3ccccc3)c3ccccc3)CC2)cc1,.,.,/,.,.,/
SMILES,ADAM10 inh,ADAM17 inh,FAS-TE inh,GC-B act,NPR1 activator,FAS-TE inh conf
COC(=O)[C@]12C[C@H](CC(=O)N3CCC(c4ccccc4)CC3)C(=O)N(Cc3ccco3)C1=C[C@H](C(C)C)O[C@@H]2C1CC1,.,.,/,.,.,/
CCc1ccc(-n2cc(-c3ccc([N+](=O)[O-])cc3)[nH]c2=S)cc1,.,.,.,.,.,/
Cc1ccc(C(=O)NC2CCCCN(C(C)C)C2=O)cc1 (centres undefined),.,.,/,.,.,/
O=C(COc1ccccc1)Nc1nc(-c2ccc(S(=O)(=O)N3CCOCC3)cc2)cs1,.,.,86,.,.,58
COc1cccc(-c2noc(-c3cccnc3)n2)c1,.,.,.,.,.,/
O=C(Nc1cccc(F)c1)OCCCN1CCC2(CCC(c3ccccc3)CC2)C1 (centres undefined),.,.,/,.,.,/
CCOC(=O)[C@H]1[C@H]2COc3ccc(Cl)cc3[C@@H]2N2C(=O)c3ccc(Cl)cc3NC(=O)[C@@]12C,.,.,59,.,.,.
COc1ccc(CNC(=O)/C=C/c2cc([N+](=O)[O-])ccc2OC(F)F)cc1,.,.,82,.,.,65
N=c1c2c(ccn1CCCc1ccccc1)Oc1ccc3ccccc3c1C2c1ccccc1 (centres undefined),.,.,/,.,.,/
Cc1cc2c(cc1C)C(c1cccc([N+](=O)[O-])c1)CC(=O)N2 (centres undefined),.,.,60,.,.,79
Fc1nc(F)c(F)c(NCCCNc2c(F)c(F)nc(F)c2F)c1F,.,.,55,.,.,57
